From PubChem
RTF Ca sens act – increases calcium sensitivity of human cardiac regulated thin filaments. IANBD-labeled TnC RTF fluorescence at EC20 calcium; 0% EC20 calcium, 100% full calcium. 340,000 compounds, 0.24% hits. activation, % at 7.2 µM. AID 493008;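 active = activation above the mean over all tested compounds plus 3 SD, cut at about 30% in these data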;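 also: rise in fluorescence read as greater calcium sensitivity of cardiac thin filaments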
C-LANA FP – blocks KSHV LANA C-terminal domain binding to DNA; inhibition, % at 9 µM; AID 504423; MBP-C-LANA/FAM-LBS DNA binding, fluorescence polarization; 340,000 compounds, 0.078% hits;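 active = highest replicate inhibition at or above 60% at 9 µM, even if other replicates fall short; inactive = all replicates below 60% inhibition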;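 also: 0% = neutral control wells and 100% = 4 µM acridine orange control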
RTF Ca sens inh – cardiac RTF calcium desensitization; IANBD-labeled cardiac RTF, Ca2+ fluorescence; inhibition, % at 7.15 µM; 340,000 compounds, 0.12% hits; AID 493244;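 active = inhibition above the mean inhibition of all tested compounds plus 3 SD, cut at about 17% in these data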;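 also: assay run at fixed EC70 calcium of 1.6 mM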
Keap1-Nrf2 PPI – disrupts human Keap1 binding to Nrf2 peptide. Keap1 Kelch-Nrf2 peptide fluorescence polarization, 1536-well. inhibition, % at 9.4 µM. 340,000 compounds, 0.15% hits. Q14145; in the data active = inhibition above about 12%;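 also: human Keap1 Kelch domain with fluorescein labeled Nrf2 9mer peptide probe; 0% = neutral control wells and 100% = peptide positive control; higher means more block of Keap1 binding to Nrf2 peptide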
Target sequence (Q14145 whole entry, looked up, the tested form may be a part): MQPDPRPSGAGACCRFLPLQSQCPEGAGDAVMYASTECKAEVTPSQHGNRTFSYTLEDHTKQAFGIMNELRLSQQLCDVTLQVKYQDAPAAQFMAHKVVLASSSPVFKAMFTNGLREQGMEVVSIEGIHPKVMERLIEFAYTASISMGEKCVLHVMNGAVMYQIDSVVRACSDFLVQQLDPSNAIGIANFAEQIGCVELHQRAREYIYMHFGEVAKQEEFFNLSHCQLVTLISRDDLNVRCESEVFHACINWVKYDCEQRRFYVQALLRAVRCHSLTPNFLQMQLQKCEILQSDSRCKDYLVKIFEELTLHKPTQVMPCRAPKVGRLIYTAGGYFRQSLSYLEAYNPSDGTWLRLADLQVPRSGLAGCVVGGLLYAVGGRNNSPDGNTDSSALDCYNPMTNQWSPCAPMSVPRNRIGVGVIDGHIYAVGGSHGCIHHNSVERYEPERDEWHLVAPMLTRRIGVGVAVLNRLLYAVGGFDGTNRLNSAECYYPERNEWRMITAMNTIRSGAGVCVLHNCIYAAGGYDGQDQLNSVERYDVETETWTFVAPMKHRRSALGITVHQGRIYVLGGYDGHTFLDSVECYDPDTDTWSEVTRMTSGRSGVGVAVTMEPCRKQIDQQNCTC
Keap1 Kelch bind – binds and thermally shifts human Keap1 Kelch domain. shares compounds with Keap1-Nrf2 PPI. Keap1 Kelch thermal shift, delta Tm; hits give high values. max delta Tm, degrees C. 400 compounds, 8% hits. AID 651823; in the data active = max delta Tm above about 0.48 degrees C
Dye-only ctr – dye artifact in Keap1 thermal shift counter-screen | shares compounds with Keap1-Nrf2 PPI | Sypro Orange dye-only thermal melt, no protein, delta Tm; top dose 26 µM | delta Tm, degrees C (concentration not given with the values) | 140 tested, under 10 active;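 active = at highest dose tested, delta Tm positive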
Starred values were filed as active, the others as inactive; . = no result shown. Rows were chosen to be rich in hits. Some 0.5% of all compounds tested hit in one or more screens of this group.

SMILES | RTF Ca sens act | C-LANA FP | RTF Ca sens inh | Keap1-Nrf2 PPI | Keap1 Kelch bind | others
Cn1c(SCC(=O)N/N=C/c2ccccn2)nnc1-c1ccccc1 | 5.6 | 0.3 | -5.4 | -5.4 | .
CCN=C(NCC)SC1CC(=O)N(c2ccc(F)cc2)C1=O (stereo unspecified) | 4.8 | 0.9 | -2.6 | 3.7 | .
O=C(CSc1nccn1Cc1ccccc1)NC1CCCC1 | -0.5 | 0.8 | 0.1 | 3.8 | .
Nc1nc2n(n1)C(=O)CC(c1ccccc1)N2 (stereo unspecified) | 11.7 | 0.2 | -3.8 | -1.8 | .
O=[N+]([O-])c1cncc([N+](=O)[O-])c1Nc1cccc(O)c1 | 0.6 | 27.0 | -9.3 | 35.2* | -0.14
O=C(NC1CCCC1)C(=O)N(Cc1cccnc1)C(C(=O)NCC1CCCO1)c1ccco1 (stereo unspecified) | 5.9 | -0.1 | -14.1 | -2.8 | .
c1ccc(-c2cn3nc4c(nc3n2)CCCC4)cc1 | 31.4* | 41.5 | -26.7 | 21.5* | -0.13 | Dye-only ctr=-30.5
O=C(OCCN1C(=O)c2cccc3c(N4CCOCC4)ccc(c23)C1=O)c1ccc(Cl)cc1Cl | 191.7* | 62.6* | -267.7 | 42.9* | -0.15 | Dye-only ctr=-4.88
N#CC1(NC(=O)CN2CCN(S(=O)(=O)c3ccccc3F)CC2)CCCC1 | 18.2 | -2.6 | -19.3 | 0.4 | .
CC(CC12CC3CC(CC(C3)C1)C2)NCc1ccccc1O (stereo unspecified) | -2.8 | 0.0 | -3.2 | -0.2 | .
Cn1nc(C(=O)NNC(=O)Cc2ccc(S(=O)(=O)N3CCOCC3)s2)c2ccccc2c1=O | 3.0 | 20.1 | -13.8 | 32.2* | -0.18 | Dye-only ctr=-27.7
CC(=O)c1cccc(S(=O)(=O)NCC(C)(C)N2CCOCC2)c1 | 6.8 | 0.0 | -5.9 | -1.4 | .
CNS(=O)(=O)c1ccc2c(c1)oc(=O)c1cc(S(=O)(=O)NC)ccc12 | 5.8 | -1.2 | 3.1 | -3.0 | .
O=C(COC(=O)CNC(=O)c1ccc(Cl)cc1)Nc1cccc(S(=O)(=O)N2CCCC2)c1 | 4.6 | -0.9 | -3.5 | 1.7 | .
CSc1cccc(NC(=O)c2ccc(NC3=NC4CS(=O)(=O)CC4S3)cc2)c1 (stereo unspecified) | 1.7 | 0.1 | -4.9 | -3.1 | .
CCOc1ccc(C(=O)NCc2ccccc2OC)cc1 | -0.9 | -1.6 | -6.1 | -4.0 | .
Cc1c(Cl)cccc1NC(=S)N1CCN(S(=O)(=O)c2cccs2)CC1 | 2.7 | -0.3 | -2.9 | 2.1 | .
CCN(CC)c1ccc2cc(S(=O)(=O)c3ccc(Cl)cc3)c(=O)oc2c1 | 253.4* | 41.0 | -291.0 | 32.8* | 0.91 | Dye-only ctr=-22.5
CC1Cc2cc(/C=C3/SC(N4CCC(C(N)=O)CC4)=NC3=O)ccc2O1 (stereo unspecified) | . | 11.3 | . | 21.3* | -0.12
CCN(CC)c1ccc(/C=N/NC(=O)c2c(Cl)cnn2C)c(O)c1 | 2.3 | -2.2 | -16.9 | 21.7* | -0.15
Cc1ccc(S(=O)(=O)Nc2cc(C(C(=O)OC(C)C)C(=O)C(F)(F)F)c(O)c3ccccc23)c(C)c1 (stereo unspecified) | -9.4 | -1.6 | 2.1 | 50.9* | 10.3*
N#C/C(=C\c1ccc[nH]1)C(=O)N1CCCCC1 | . | . | . | 58.3* | -0.17
Cc1c(Cl)c([N+](=O)[O-])nn1CC(=O)NC(C)c1ccccc1 (stereo unspecified) | -2.2 | -1.5 | 3.9 | -0.6 | .
Cc1nnc(SCC(=O)NC2CCCC(C)C2C)n1N (stereo unspecified) | 0.3 | 0.4 | 4.4 | 2.4 | .
CCc1ccc(OCC(=O)c2c(O)c3ccccc3oc2=O)cc1 | 2.8 | -0.1 | 0.3 | 1.4 | .
SMILES | RTF Ca sens act | C-LANA FP | RTF Ca sens inh | Keap1-Nrf2 PPI | Keap1 Kelch bind | others
CCN(CC)S(=O)(=O)c1ccc(/C=C/C(=O)OCC(=O)NCc2cccs2)cc1 | 1.0 | -0.7 | 4.4 | 4.0 | .
CCNC(=S)N1CCNC(=O)C1CC(=O)OC (stereo unspecified) | 13.8 | 0.4 | -3.5 | -2.7 | .
O=c1[nH]c(/C=C/c2cccc3ccccc23)nc2ccccc12 | -1.0 | 34.8 | -13.1 | 16.6* | -0.02 | Dye-only ctr=-21.9
Cc1ccc(C)c(N2CCN(C(=O)c3cc4ccccn4n3)CC2)c1 | 102.8* | 44.3 | -197.2 | 16.3* | 0.38 | Dye-only ctr=-28.2
COC(=O)c1ccc(/C=N/NC(=O)C2CC(=O)N(c3ccc(OC)cc3)C2)cc1 (stereo unspecified) | -1.6 | -1.0 | -14.8 | -3.4 | .
Cc1onc(-c2ccccc2)c1C(O)c1ccc(F)cc1 (stereo unspecified) | -1.0 | -2.9 | -8.0 | 1.8 | .
Cc1cccn2c(=O)c3cc(S(=O)(=O)c4ccccc4)c(=N)n(Cc4cccnc4)c3nc12 | -1.1 | 31.3 | -4.8 | 19.5* | -0.02
CCOn1c(=O)c(-c2cc3ccccc3o2)[n+]([O-])c2ccccc21 | 1.0 | -2.5 | -4.6 | 4.5 | .
O=C(NNC(=O)c1ccc(Br)o1)c1csc(N2CCOCC2)n1 | 7.2 | 26.5 | -10.8 | 46.0* | -0.12 | Dye-only ctr=-23.8
CN1C(=O)N(CC(=O)Nc2nccs2)C(=O)C12CCCCC2 | -0.4 | 0.9 | 7.0 | -6.2 | .
COc1ccc(/C=c2\s/c(=C(/C#N)C(=O)NCc3ccco3)n(-c3ccccc3)c2=O)cc1 | -1.4 | 13.1 | -10.7 | 13.1* | -0.02
Cc1ccc(S(=O)(=O)Nc2ccc(O)c3ccccc23)c(C)c1 | -2.6 | 1.3 | -6.1 | 12.1* | 1.23*
CC1C/C(=C/c2ccncc2)C(=O)/C(=C/c2ccncc2)C1 (stereo unspecified) | -2.3 | -0.5 | -9.1 | -7.9 | .
COc1ccccc1Cn1c(=S)[nH]c2ccccc2c1=O | -5.3 | -2.5 | -11.5 | 98.8* | 0.01
O=C(/C=C/Sc1ccccc1)c1ccc(Cl)cc1 | -4.2 | -0.1 | -1.2 | -0.5 | .
CCn1nnnc1SCC(=O)N(C)C1CCS(=O)(=O)C1 (stereo unspecified) | 1.9 | 15.4 | -0.5 | 37.2* | -0.13
O=C(COC(=O)c1cccnc1Cl)Nc1ccc(N2CCCCC2)cc1 | 2.4 | . | -14.5 | 43.2* | -0.12 | Dye-only ctr=-27.5
O=c1c(-c2cc3ccccc3o2)[n+]([O-])c2ccccc2n1OCc1ccccn1 | 2.0 | 15.0 | -6.3 | 36.2* | -0.07 | Dye-only ctr=-31.5
O=C(c1ccccc1)c1ccc(O)cc1O | 156.6* | 103.3* | -237.9 | 59.4* | -0.15
COc1ccc(/C(C)=N/N=C2/NC(=O)CC(C(=O)O)S2)cc1F (stereo unspecified) | -0.8 | -0.1 | 0.1 | 1.3 | .
Cc1ccc(C)c(S(=O)(=O)Nc2ccc(O)c3ccccc23)c1 | -7.3 | -1.8 | 1.0 | 4.1 | .
COc1ccc(CC(=O)O)cc1O | -4.9 | 2.1 | 5.4 | 2.4 | .
Fc1ccccc1CNC(=S)Nc1cccc(C(F)(F)F)c1 | 1.0 | -4.4 | -2.7 | 8.1 | .
C=CCOc1ccc(CNc2ccc(NC(=O)CC(C)C)cc2)cc1OC | -5.0 | 0.8 | 1.2 | 16.9* | -0.12
O=C(c1ccc(O)cc1)c1ccc(O)cc1O | -0.5 | 12.1 | 2.8 | 0.9 | .
O=c1[nH]c2c(s1)C=Nc1ccccc1N2 | 78.4* | 54.4 | -100.4 | 38.2* | -0.04 | Dye-only ctr=-20.5
Cc1ccc(S(=O)(=O)Nc2cccc(S(=O)(=O)Nc3ccccc3C(=O)O)c2)c(C)c1 | 4.3 | 0.0 | 0.2 | 15.6* | 1.13*
